The campaign covered roughly 16,000 compounds. About 5,100 (32%) were called active. Inconclusive results (about 25%) are left out. The list shows a part of the results. Values without a mark were called inactive. Calls follow the shape of the dose curve; as a rule, active = well fitted curve in the direction sought with a large enough effect; inconclusive = small, poorly fitted or top-dose-only effect, or effect the other way; inactive = no such curve, though single readings can be large or run the other way.
The molecules below were run against Cytochrome P450 3A4 (Homo sapiens) (UniProt P08684) (assay: Cytochrome panel assay with activity outcomes). Details: recombinant CYP, pro-luciferin dealkylation, luminescence, p450-cyp3a4; series mostly up to 57.1 µM; activity, negative = inhibition: at the top concentration.
Sequence of Cytochrome P450 3A4 (Homo sapiens) (P08684 whole entry, looked up): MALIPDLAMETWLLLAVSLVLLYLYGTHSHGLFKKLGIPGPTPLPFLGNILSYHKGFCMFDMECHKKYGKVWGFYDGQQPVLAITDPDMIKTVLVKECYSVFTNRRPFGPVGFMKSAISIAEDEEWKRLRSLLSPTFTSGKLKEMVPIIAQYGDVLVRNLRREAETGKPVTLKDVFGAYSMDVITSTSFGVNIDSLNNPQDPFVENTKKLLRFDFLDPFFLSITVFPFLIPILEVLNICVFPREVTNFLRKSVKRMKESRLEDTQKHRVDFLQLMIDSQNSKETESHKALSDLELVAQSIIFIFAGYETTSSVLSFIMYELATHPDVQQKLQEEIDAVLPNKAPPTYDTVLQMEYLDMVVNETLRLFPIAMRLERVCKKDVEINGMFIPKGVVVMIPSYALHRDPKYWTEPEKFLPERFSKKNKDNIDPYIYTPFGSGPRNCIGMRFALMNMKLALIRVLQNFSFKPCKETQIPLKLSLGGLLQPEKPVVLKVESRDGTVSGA
In the case of `O=c1[nH]c2cc3c(cc2cc1CN(CCCO)Cc1nnnn1Cc1ccc(F)cc1)OCO3`, the AC50 was 3.16 µM (active). For `CN(C)S(=O)(=O)c1ccc(NC(=O)c2cc(F)c(F)cc2Cl)cc1`, the “activity, negative = inhibition” value was 14.8%. In the case of `CCOC(=O)c1cc2c(=O)n3ccccc3nc2n(CCCOC)c1=NC(C)=O`, the “activity, negative = inhibition” value was 11.8%. With `CCCCN(CC)S(=O)(=O)N1CCC(C(=O)NCCCN2CCOCC2)CC1` the AC50 was 11.2 µM (active). `O=S(=O)(NCc1cccnc1)c1ccc(Cl)nc1` showed an activity, negative = inhibition of 5.89% [at 2.29 µM]. Work on `CC[N+](CC)(CC(=O)Nc1c(C)cccc1C)Cc1ccccc1` yielded an activity, negative = inhibition of -19.7% [at 25.6 µM]. For `O=C1[C@H]2CCn3c(=O)n(-c4ccccc4)c(=O)n3[C@H]2[C@H](O)[C@H]2O[C@@H]12`, the “activity, negative = inhibition” value was -11.9% [at 11.4 µM]. `O=c1c[n+](CCCC[n+]2cc(=O)o[nH]2)[nH]o1` showed an activity, negative = inhibition of -11.2% [at 11.4 µM]. `Cc1cc(C(=O)CSc2nnc(-c3ccccc3)o2)c(C)n1CC1COc2ccccc2O1` (stereo not given) was tested, and the AC50 was 2.24 µM (active). In the case of `CCOc1ccc(C(=O)CCC(=O)O)cc1`, the “activity, negative = inhibition” value was 4.1%. With `O=c1c(-c2cccs2)nc2cnc(N3CCNCC3)nc2n1Cc1cccs1` the AC50 was 2.51 µM (active). For `COc1ccc(Oc2ncc3ncc(=O)n(CCc4ccccc4)c3n2)cc1`, the AC50 was 1.26 µM (active). With `CNC[C@@H](SC)c1ccc(O)c(O)c1` the “activity, negative = inhibition” value was -6.87% [at 11.4 µM]. For `Cc1[nH]n2c(=O)c3c(nc2c1-c1cccc2ccccc12)CCC3`, the “activity, negative = inhibition” value was -9.59%. In the case of `N[C@@H](CS(=O)O)C(=O)O`, the “activity, negative = inhibition” value was -3.74%. For `COc1ccc(NC(=O)N2CC3(CCN(C(=O)c4c(C)noc4C)CC3)C2)cc1`, the “activity, negative = inhibition” value was -24.2%. `Cc1scc(C(=O)NNC(=S)NCC2CCCO2)c1C` (stereo not given) was tested, and the “activity, negative = inhibition” value was -19.7%. For `COC(=O)[C@@]1(Cc2ccccc2)[C@H]2c3cc(C(=O)N4CCCC4)n(C)c3C[C@H]2CN1C(=O)c1ccccc1`, the AC50 was 3.98 µM (active). Work on `CC/C=C\CC[C@H](O)C1=CCCCC1=O` yielded an activity, negative = inhibition of -12.1% [at 11.4 µM]. In the case of `Cc1ccc(S(=O)(=O)Oc2ccc(C3C4=C(CCCC4=O)OC4=C3C(=O)CCC4)cc2)cc1`, the AC50 was 6.31 µM (active). In the case of `COc1ccc(Cc2nnc(NC(=O)c3cccc([N+](=O)[O-])c3C)s2)cc1`, the AC50 was 10 µM (active). In the case of `Cc1sc(NC(=O)c2ccccc2)c(C(=O)NCCN(C)C)c1C`, the “activity, negative = inhibition” value was -2.43%. For `NC(=O)Nc1n[nH]c(-c2ccccc2)n1`, the activity, negative = inhibition was -3.37% [at 11.4 µM]. `COc1cc(NC(=S)Nc2ccc(S(=O)(=O)N3CCOCC3)cc2)cc(OC)c1OC` was tested, and the AC50 was 15.8 µM (active). `Cc1oc(-c2ccccc2F)nc1CSCC(=O)NCc1ccc2c(c1)OCO2` was tested, and the AC50 was 1 µM (active). In the case of `NC(=O)C1(N2CCCCC2)CCN(C(=S)Nc2ccc(Cl)cc2)CC1`, the “activity, negative = inhibition” value was -18%. `COC(=O)c1cc(NC(=O)/C=C/c2ccc3c(c2)OCO3)cc(C(=O)OC)c1` was tested, and the AC50 was 0.794 µM (active). In the case of `Cc1ccc(C2Nc3ccccc3C(=O)N2Cc2ccco2)cc1` (stereo not given), the AC50 was 14.1 µM (active). For `CC(C)(C)N1C(=O)[C@H]2[C@H]3[C@H](O)[C@H](O)C/C(=N/NC(=O)OCc4ccccc4)[C@@H]3CC[C@@H]2C1=O`, the activity, negative = inhibition was -15% [at 11.4 µM]. `N#CCCn1c(=O)c(-c2ccc(Cl)cc2)nc2cnc(N3CCOCC3)nc21` was tested, and the “activity, negative = inhibition” value was -6.31%.
% is scaled to controls: 0 for no effect and ±100 for the full control effect.
